Only some compounds are listed: those with a hit (about 19% of all), similar ones and a draw of the others.
Giardia kill – kills Giardia lamblia. Giardia lamblia trophozoite viability. activity change, % at 7.66 µM, hits read low. 0.15% of 340,000 active. AID 540267; in the data active = activity change below about -80%; inconclusive = between about -30% and that limit;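 note: parasites exposed to compound for two days anaerobically before the ATP read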
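Compounds were tested on trophozoites seeded at 100 cells/well and held 48 hrs at 37 deg C anaerobically. An ATP-based luminescent kit measured the remaining live cells.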
ELG1 DNA repair – ELG1-dependent DNA repair inhibition; HEK293T ELG1-luciferase reporter, luminescence, 16 h; DNA damage induced by 5-fluorouridine; AID 504467; Potency, µM (titrated, usually from 46.1 µM), for inactives: top-dose activity change, negative = inhibition, hits mostly inhibitors; 2.3% of 330,000 active; note: potency is the fitted concentration of half-maximal effect; nearly all actives have a fitted effect of over 55% in size
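DMSO vehicle served as the neutral condition. Each well held 2,000 cells given 5-fluorouridine plus compound; after 16 hr at 37 °C/5% CO2, ONE-Glo was added and luciferase measured 30 min later.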
IL1B secr inh – inhibitors of inflammasome signaling (IL-1 beta secretion); THP-1 LPS/ATP IL-1B secretion, AlphaLISA, 16 h; hits give low values; activity change, % at 57.5 µM; 4.7% of 360,000 active; AID 743279; in the data active = activity change below about -50%; inconclusive = mostly about -30% to -49%
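THP-1 cells pretreated 1 hr with compounds (up to 57.5 uM final), then stimulated with LPS (250 ng/mL final) plus ATP (1.25 mM final); secreted IL-1B measured by AlphaLISA after 16 hr, decreased signal indicating inhibition.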
TDP1 block – TDP1 (human) enzyme inhibition; AID 485290; recombinant TDP1, AlphaScreen DNA substrate cleavage; Potency, µM (top dose mostly 130 µM), inactives show at the top dose activity change, negative = inhibition, hits mostly inhibitors; 0.28% of 350,000 active; Q9NUW8; note: potency is the fitted concentration of half-maximal effect; nearly all actives have a fitted effect of over 40% in size
Target sequence (Q9NUW8 whole entry, looked up): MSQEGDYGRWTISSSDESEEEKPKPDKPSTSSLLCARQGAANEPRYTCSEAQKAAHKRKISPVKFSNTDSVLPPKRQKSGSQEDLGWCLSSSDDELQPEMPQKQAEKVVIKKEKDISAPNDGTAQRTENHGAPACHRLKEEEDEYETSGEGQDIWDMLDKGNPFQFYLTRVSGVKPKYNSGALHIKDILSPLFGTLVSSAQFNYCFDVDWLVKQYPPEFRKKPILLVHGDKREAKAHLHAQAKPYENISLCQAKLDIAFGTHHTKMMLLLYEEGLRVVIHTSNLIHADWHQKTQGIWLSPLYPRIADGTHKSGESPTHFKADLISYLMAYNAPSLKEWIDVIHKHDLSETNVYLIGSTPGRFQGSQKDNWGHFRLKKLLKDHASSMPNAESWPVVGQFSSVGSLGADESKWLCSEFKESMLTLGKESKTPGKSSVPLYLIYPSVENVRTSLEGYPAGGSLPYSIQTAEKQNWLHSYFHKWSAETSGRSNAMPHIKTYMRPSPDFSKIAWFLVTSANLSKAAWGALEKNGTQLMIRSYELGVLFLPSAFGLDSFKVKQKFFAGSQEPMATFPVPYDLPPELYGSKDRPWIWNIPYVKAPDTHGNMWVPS
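Compounds were preincubated with Tdp1 (1 nM final) for 15 min at room temperature before substrate (15 nM final) started a 5 min reaction; beads (10 ug/ml final) were then added for 10 min before AlphaScreen detection.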
TDP1 cell CPT – growth inhibition of DT40 Tdp1-/-;hTDP1 cells with camptothecin (screen for TDP1 inhibitors); chicken DT40 Tdp1-/-;hTDP1 cells + 20 nM CPT, ATP luminescence, 48 h; Potency, µM (series often up to 46.2 µM), for inactives: top-dose activity change, negative = growth inhibition, most hits filed as inhibitors; 12% of 420,000 active; note: potency is the fitted concentration of half-maximal effect; nearly all actives have a fitted effect of over 55% in size
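Cell growth measured by CellTiter-Glo luminescence after a minimum 48 h, 37 C compound exposure with 20 nM CPT in Tdp1-knockout DT40 cells stably expressing hTDP1, seeded 400/well; qHTS titration format.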
DT40 TDP1 no CPT – qHTS for Inhibitors of human tyrosyl-DNA phosphodiesterase 1 (TDP1): qHTS in cells in absence of CPT | DT40 Tdp1-/- hTDP1 cells, no CPT, ATP luminescence, 48 h | Potency, µM (series often up to 46.2 µM), inactives show at the highest dose activity change, negative = growth inhibition, usual class: inhibitors | 15% of 420,000 active | AID 686978, 2013; note: potency is the fitted concentration of half-maximal effect; nearly all actives have a fitted effect of over 55% in size
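Stably hTDP1-transfected Tdp1-null chicken DT40 cells were treated with library compounds minus camptothecin and grown for at least 48 hr at 37 °C, after which cellular ATP was quantified by luminescence.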
* = called active by the depositor; i = inactive; ? = inconclusive; · = no result shown; [ ] = remark or other dose. Unless noted, calls come from the whole dose curve; as a rule, active = well fitted curve in the direction sought with a large enough effect; inconclusive = small, poorly fitted or top-dose-only effect, or another doubt; inactive = no such curve, though single readings can be large; an effect the other way counts as inactive or inconclusive. % is set by controls: 0 for no effect and ±100 for the full control effect.

SMILES	Giardia kill	ELG1 DNA repair	IL1B secr inh	TDP1 block	TDP1 cell CPT	DT40 TDP1 no CPT
CC(C)N(Cc1nccn1C)C(=O)c1cc(COc2ccc(-n3cncn3)cc2)on1	-5.5	·	0.0	·	-23.7%	?
COCCCNc1nc2c(c(=O)[nH]c(=O)n2C)n1CCCc1ccccc1	3.0	?	25.6	4.8%	10.0%	-12.5%
CC1CCN(C(=O)Cn2cc(SCc3cccc(F)c3)c3ccccc32)CC1	·	·	·	-5.1%	?	?
CC1(C)CCN2CCC(C)(C)c3c(O)ccc1c32	-9.9	?	13.8	10.3%	3.26µM*	3.66µM*
CN(C)c1ccc(-c2cccc(C3CC=CC4C3C(=O)N(Cc3ccccc3)C4c3ccc(C(F)(F)F)cc3)c2)cc1 (stereo unspecified)	7.2	8.3%	26.9	17.9%	11.6µM*	23.1µM*
CCCCOc1ccccc1C1CC(=O)Nc2cc(C)c(C)cc21 (stereo unspecified)	·	·	·	0.0%	14.6µM*	18.4µM*
Cc1c(CNC(=O)C2CCC(=O)N(CCc3ccccc3)C2)cnn1C (stereo unspecified)	5.6	6.9%	7.1	2.5%	-14.8%	-12.8%
c1ccc(-c2ccc(-c3ccccc3)[nH]2)cc1	-13.1	·	13.5	·	?	?
CC1=C(C(=O)N2CCOCC2)CC(CC(=O)NC(c2ccccc2)c2ccccc2)C(=O)N1Cc1ccc(C(C)(C)C)cc1 (stereo unspecified)	·	·	-19.4	·	?	16.4µM*
C/C(=N\NC(=O)c1ccc(O)cc1)c1ccc(NC(=O)Cc2ccccc2)cc1	-2.9	?	-10.5	1.9%	?	?
CCC1CCCCN1c1nc(-c2ccncc2)nc2ccccc12 (stereo unspecified)	-7.6	?	-6.8	2.5%	29.1µM*	?
COc1ccc(/C=C/C(=O)Nc2ccc(C(N)=O)cc2)cc1OC	46.0	0.0%	15.2	-1.3%	26.2%	-10.0%
COC(=O)c1cc(CSC(=N)N)ccc1OCCC(C)C	6.4	-11.8%	-85.2*	2.7%	?	23.1µM*
CCCN(C(=O)c1nn(-c2ccc(C)cc2)c(=O)c2c1c1ccccc1n2C)c1ccccc1C	·	·	·	0.0%	?	?
Cc1ccc(Nc2nc(NCCO)c3ccccc3n2)cc1C	0.2	-0.9%	-99.5*	·	?	16.4µM*
O=P1(c2ccccc2)C=Cn2c1cc1c2CCCC1 (stereo unspecified)	-6.5	1.5%	22.2	5.1%	7.0%	-5.7%
CCOC(=O)c1ccc(S(=O)(=O)N2CCN(c3nc(-c4ccccc4)nc4ccccc34)CC2)cc1	14.3	·	·	1.1%	20.0%	-5.4%
CC1CN(C(=O)COC(=O)CSc2ccc([N+](=O)[O-])cc2)CC(C)O1 (stereo unspecified)	11.1	1.5%	5.4	5.1%	-7.1%	-18.3%
CCOC(=O)c1c(NC(=O)COc2ccccc2F)sc2c1CC(C)(C)NC2(C)C	5.6	?	-25.7	·	9.2µM*	13µM*
COc1ccc2[nH]cc(CCNC(=O)CS(=O)(=O)Cc3ccccc3)c2c1	9.2	-1.2%	-17.8	9.5%	-0.9%	-1.7%
CC(=O)Nc1ccc(Nc2cc(C)nc3c(-c4ccc(Cl)cc4)cnn23)cc1	-11.0	?	-7.3	0.0%	18.4µM*	23.1µM*
